# Laboratory results as given in PubChem BioAssay AID2098 (Broad Institute, 2009).
# Among all 300,000 compounds or so, about 2,300 (0.77%) were called active. The entries come from a sample that favours actives as a whole. A number with no mark means an inactive call.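 The calls were made as follows: active = more than half of replicate wells show activity change below -50%, luminescence cut by over half; inconclusive = some wells, but at most half, below -50%; inactive = no replicate well below -50%.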
# Test: HSF1 inhibitors in luciferase reporter cells, primary screen, cell-based, NIH3T3, luminescence (AID 2098);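 also: luciferase reports HSF-1 transcriptional activity via heat shock element; 0% = median of DMSO wells and -100% = zero luminescence signal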
# Conditions: NIH3T3-HGL HSE-luciferase, MG132-induced, luminescence 8 h; hits give low values; screened at 7.5 µM (by protocol)
row,Structure (SMILES),"activity change, negative = inhibition"
1,O=C(c1ccc(NS(=O)(=O)c2ccc3[nH]c(=O)[nH]c3c2)cc1)N1CCCCC1,-2.36%
2,Cc1cccc(C(=O)NCc2nnc(SC(C)C(=O)Nc3nnc(C)s3)n2C)c1 (stereo not given),-1.96%
3,CCCCC(CC)CNC(=O)CCCCn1c(=O)[nH]c2ccsc2c1=O (stereo not given),1.08%
4,O=C(Nc1ccccc1)/C(=C/c1ccc([N+](=O)[O-])cc1)NC(=O)c1ccccc1,-11.2%
5,Cc1ccc(OCC(=O)Oc2ccccc2[N+](=O)[O-])cc1,-1.37%
6,COc1ccccc1CNC(=O)CSc1nc(=O)n(Cc2ccncc2)c2c1CCC2,-0.526%
7,Cc1ccnc(NS(=O)(=O)c2ccc(NC(=O)c3oc4ccccc4c3C)cc2)n1,-1.33%
8,CN(Cc1ccccc1F)C(=O)C(Cc1ccccc1)NC(=O)c1ccccc1 (stereo not given),1.87%
9,O=C(CSc1ncccn1)NCCc1ccccc1,-68.6% (active)
10,CCC(=O)N1CCc2cc(Br)c(S(=O)(=O)NCCN3CCCCC3CC)cc21 (stereo not given),-1.08%
11,Cc1cccc(C(=O)NNC(=O)c2cccc([N+](=O)[O-])c2)c1,-3.12%
12,COc1cccc(CNc2nc(C(F)(F)F)nc3ccccc23)c1,0.989%
13,Cn1c(SCC(=O)c2ccccc2)ncc(C(=O)Nc2ccc(F)cc2)c1=O,3.83%
14,CCCc1c(C(=O)Nc2ccc(F)cc2)cnn1-c1ccccc1,6.52%
15,COc1ccccc1NC(=O)C(C)OC(=O)c1ccc(-n2cnnn2)cc1 (stereo not given),-4.36%
16,COc1cccc(OC)c1C(=O)Nc1sc2c(c1C(N)=O)CCCC2,-3.68%
17,COc1ccc(C(C)NC(=S)NC2CCCCC2)cc1OC (stereo not given),-74.6% (active)
18,COc1ccc(/C=N/NC(=O)c2ccccc2)cc1OS(=O)(=O)c1ccccc1,4.64%
19,Cn1c(-c2sc3cc(C(F)(F)F)cnc3c2-c2ccccc2)n[nH]c1=S,-4.57%
20,CCOc1cc(/C=N/NC(=O)c2cccc(S(=O)(=O)N3CCOCC3)c2)ccc1OCC(=O)N(C)C,-64.3% (active)
21,COc1ccccc1C(=O)NC(=S)Nc1ccccc1N1CCCCC1,-53.8% (active)
22,COc1ccc(Br)cc1/C=N/NC(=O)c1cccc(S(=O)(=O)N2CCOCC2)c1,-2.38%
23,COc1ccc(C(=O)NC(=S)Nc2ccccc2N2CCN(S(C)(=O)=O)CC2)cc1OC,-1.5%

row,Structure (SMILES),"activity change, negative = inhibition"
1,CCCOc1ccc(C(=O)CCC(=O)OC(C)C(=O)Nc2ccc(NC(C)=O)cc2)cc1 (stereo not given),11.7%
2,Cc1nc2ccccc2n1CC(O)c1ccccc1 (stereo not given),-6.27%
3,Cc1ccc(/C=N/NC(=S)Nc2cccc(S(=O)(=O)N(C)C)c2)o1,-4.55%
4,CCOc1ccc(S(=O)(=O)Nc2cccc(C(=O)NCC3(N4CCCCC4)CCCCC3)c2)cc1,-3.29%
5,COc1ccc(S(=O)(=O)N2CCCCCC2)cc1C(=O)N(C)Cc1cccc(OC)c1OC,-1.36%
6,COc1cc(OC)c(C(=O)OCC(=O)N2CC(=O)Nc3ccccc32)cc1OC,11.6%
7,Cc1cccc(N2CCN(C(c3ccccc3)c3nnnn3CC3CCCO3)CC2)c1C (stereo not given),-61% (active)
8,COc1ccc(CCNC(=S)N2CCN(S(=O)(=O)c3ccc(F)cc3)CC2)cc1,-3.63%
9,COc1ccccc1C(c1nnnn1CC1CCCO1)N1CCN(c2ccccc2)CC1 (stereo not given),-0.551%
10,CN(Cc1c(F)cccc1Cl)C(=O)CNC(=O)c1ccc2c(c1)OCO2,2.65%
11,NS(=O)(=O)c1ccc(CNC(=O)c2cccc(Oc3ccccc3)c2)cc1,-1.65%
12,NS(=O)(=O)c1ccc(CCNC(=O)CN2C(=O)c3ccccc3S2(=O)=O)cc1,-3.35%
13,O=C(Cn1c(=O)n(Cc2ccco2)c(=O)c2ccccc21)NCC1CCCO1 (stereo not given),0.503%
14,Cc1ccc(S(=O)(=O)CCC(=O)OCC(=O)N(C)C2CCS(=O)(=O)C2)cc1 (stereo not given),-3.16%
15,O=C(O)c1cccc(NC(=O)c2cc(-c3cccc(Cl)c3)nc3ccccc23)c1,-10.6%
16,COc1ccc(-c2cn(-c3ccc(OC)cc3)c(=S)[nH]2)cc1,9.62%
17,O=C(Nc1ccccc1)Nc1ccc(C(F)(F)F)cn1,-1.47%
18,COCCN(C(=O)COC(=O)Cc1cccc(OC)c1)c1c(N)n(Cc2ccccc2)c(=O)[nH]c1=O,-2.09%
19,COc1ccc(S(=O)(=O)NCC(c2ccco2)N2CCOCC2)cc1 (stereo not given),5.28%
20,CCOC(=O)c1cccc(NC(=O)C2CCN(c3ncnc4c3nc3n4CCCCC3)CC2)c1,-72.4% (active)
21,Cc1cc(F)ccc1S(=O)(=O)N1CCCOC1CNC(=O)C(=O)NCCC1=CCCCC1 (stereo not given),-4.13%
22,Cc1cc(C(=O)COC(=O)C2CC2)c(C)n1-c1ccc(F)cc1,-71.9% (active)
23,O=C(COc1ccccc1)Nc1cc2c3c(c1)CC(=O)N3CCC2,2.82%

row,Structure (SMILES),"activity change, negative = inhibition"
1,COc1ccccc1NC(=O)C(C)OC(=O)CC1CCCC1 (stereo not given),-4.1%
2,CCCCn1c(N)c(N(CCOC)C(=O)c2sc3ccccc3c2Cl)c(=O)[nH]c1=O,-1.16%
3,COc1cc(OC)c(C(=O)NC2CCCCCC2)cc1OC,2.19%
4,O=C(CCC1CCCCC1)Nc1cc(C(F)(F)F)ccc1N1CCOCC1,3.1%
5,CCOC(=O)c1c(C)oc2cc(Sc3ccccc3)c(O)c(O)c12,13.1%
6,CC(C)CN(C(=O)c1ccc2c(c1)OCO2)C1CCS(=O)(=O)C1 (stereo not given),1.63%
7,COc1cc(SC)ccc1C(=O)Nc1nc(C)cs1,-63.8% (active)
8,Cc1cccc(C(=O)Nc2ccccc2N2CCN(c3ccc(F)cc3)CC2)c1,-1.05%
9,CN(C)CCCNC(=S)N1CCC(c2nc3ccccc3[nH]2)CC1,-2.77%
10,C=CCn1c(C)cc(C2=NNC(=NCC)SC2)c1C,-77.6% (active)
11,COc1ccccc1C(=O)NNC(=O)CCN1C(=O)/C(=C\c2ccccc2)SC1=S,3.5%
12,O=C(Nc1nnc(S(=O)(=O)N2CCOCC2)s1)c1cccc(Br)c1,4.12%
13,O=C(Nc1ccc(C(=O)O)c(O)c1)c1ccccc1,2.77%
14,C/C(=C/C(=O)N1CCN(C)CC1)C(=O)O,-83.7% (active)
15,O=C1CN(C(=O)COC(=O)c2cnc(Cl)c(Cl)c2)c2ccccc2N1,6.76%
16,Brc1ccc(C2=CC(c3ccco3)n3ncnc3N2)cc1 (stereo not given),-56.9% (active)
17,Cc1ccc(CNS(=O)(=O)CCNC(=O)c2ccccc2)cc1,-2.85%
18,COC(=O)c1nc(NC(=O)c2ccc(Cl)cc2)n[nH]1,-3.56%
19,COc1ccc2c(c1)CCNC2Cc1ccc(OC)c(O)c1 (stereo not given),0.52%
20,CN(CC(=O)Nc1ccccc1Cl)C(=O)COc1cccc2c1OC(C)(C)C2,4.06%
21,N#CC1=C(N)Oc2n[nH]c(CSc3ccccc3)c2C12C(=O)Nc1ccccc12 (stereo not given),-57.8% (active)
22,COc1cc(SC)ccc1C(=O)Nc1cc(C)ccn1,28.6%
23,NC(=O)c1ccsc1NC(=O)COC(=O)Cc1n[nH]c(=O)c2ccccc12,-1.64%

row,Structure (SMILES),"activity change, negative = inhibition"
1,COc1ccccc1C(=O)OCC(=O)NCCNC(=O)COC(=O)c1ccccc1OC,-54.9% (active)
2,O=C(COC(=O)c1ccccc1SCC(=O)N1CCCC1)Nc1ccccc1OC(F)F,7.03%
3,CCOc1ccccc1NS(=O)(=O)c1c[nH]c(C(=O)OC)c1,-51.6% (active)
4,CN1CCN(C(=O)C2C3C=CC(C3)C2C(=O)O)CC1 (stereo not given),-0.614%
5,Cc1ccc(CSCC(=O)N(C)CC(=O)Nc2ccc(C)cc2)cc1,-72.3% (active)
6,CN(C)S(=O)(=O)c1ccc(N2CCCC2)c(C(=O)Nc2ccc(Br)cc2F)c1,0.082%
7,CCCC(=O)N1c2ccccc2NC2=C(C(=O)CCC2)C1c1ccc(F)cc1 (stereo not given),-0.85%
8,COc1ccc(/C=N/NC(=O)CNC(=O)c2ccc(S(=O)(=O)N3CCCC3)cc2)c(OC)c1,-4.96%
9,CCOc1cc(C(=O)Nc2ncccn2)cc(OCC)c1OCC,-4.41%
10,Cc1ccc(NC(=O)/C(=C/c2ccc([N+](=O)[O-])cc2)NC(=O)c2ccccc2)cc1,-1.77%
11,Cn1c(=N)n(CC(O)c2ccccc2)c2ccccc21 (stereo not given),-64.8% (active)
12,COc1ccc(C(=O)O/N=C(\N)c2ccccn2)cc1[N+](=O)[O-],12.7%
13,CCOc1ccc(OCc2ccc(C(=O)N(C)c3ccccc3)o2)cc1,9.19%
14,CN(C(=O)COC(=O)c1ccc(Br)o1)c1c(N)n(Cc2ccccc2)c(=O)[nH]c1=O,-3.83%
15,Oc1c(C(c2ccccn2)N2CCOCC2)ccc2cccnc12 (stereo not given),39.3%
16,O=C(Cc1ccc(Br)cc1)NCCc1ccccc1,3.74%
17,COc1ccc(-c2nnc(SCC(=O)Nc3cccnc3Cl)n2C)cc1,-3.85%
18,O=C(N/N=C/c1ccc([N+](=O)[O-])o1)c1cccc(S(=O)(=O)N2CCOCC2)c1,6.48%
19,CCN(Cc1ccccc1)C(=O)Cc1ccc(OC)c(S(=O)(=O)N2CCOCC2)c1,-13.3%
20,CCOc1cccc(-n2nnnc2-c2ccc(OC)cc2)c1,-2.61%
21,O=C(c1ccc(O)cc1)c1ccc(C(=O)O)c(C(=O)O)c1,-68% (active)
